Measurements: PubChem BioAssay
Active and inactive are the calls of the source.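 Rule for the calls, unless noted: active = binding below the plate cutoff, the plate median minus 3 SD, with a reading above zero; inconclusive = below the plate cutoff but reading exactly zero; inactive = the rest.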

What was measured:
[1] = reduced mouse 2C T cell binding to pMHC/ICAM-1 vesicles – MLPCN validation set, flow cytometry, LFA-1/ICAM-1 modulator project, pilot screen (AID 2523;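 active = response below a set limit, under 55% cells CD8-positive and vesicle-bound, and CD8 cells' 90th-percentile brightness under 279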;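 for vesicle binding response: mean PE anti-B7-1 fluorescence of CD8+ cells relative to row control; 100% = QL9-loaded vesicles with DMSO vehicle in the same plate row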); conditions: 2C mouse CD8+ T cells, at 7 µM, stronger effect = lower value; double positive events: measured here: CD8+/vesicle+ event percentage
[2] = target: Integrin beta-1 (Homo sapiens) + Integrin alpha-4 (Homo sapiens) (UniProt P13612+P05556); assay: alpha4beta1 integrin LIBS antibody binding reduction – U937 cells, HUTS-21 mAb, flow cytometry, validation set, VLA-4 allosteric modulator project, pilot screen (AID 2674;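 active = inhibition above 50%, about 3 SD of the validation set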;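 note: antibody binding induced by the VLA-4 ligand LDV present at three times its Kd; 0% = LDV ligand with antibody and no compound and 100% = antibody without LDV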); conditions: HUTS-21 LIBS mAb binding, at 6.7 µM, stronger effect = higher value, binding induced by LDV ligand
[3] = calorie-restriction mimetic ROS inhibitors, yeast – validation compound set, pilot screen (AID 2706;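 active = superoxide response below 65% of plate, a cut near 3 SD across the whole screen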;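 note: yeast exposed to compound for one week at 30 degrees C before staining; 100% = mean of all compound wells on the same plate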); conditions: S. cerevisiae aging, superoxide DHE fluorescence; at 10 µM, stronger effect = lower value
[4] = target: Beta-adrenergic receptor kinase 1 (Homo sapiens) (UniProt P25098); assay: GRK2 binders displacing RNA aptamer, biochemical, validation, human GRK2, bead flow cytometry (AID 488806;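 active = aptamer binding inhibition above 30%, about 3 SD of noise from non-fluorescent compounds; inactive = inhibition at or below 30%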); conditions: bead-bound GRK2, FAM-aptamer displacement, at 10 µM, stronger effect = higher value
[5] = target: AP-2 complex subunit beta (Homo sapiens) (UniProt P63010); assay: beta-arrestin/AP2 interaction blockers – biochemical, validation set, GST-AP2 beads, flow cytometry, pilot screen (AID 504541;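 active = inhibition above 54%, about 3 SD of non-fluorescent compounds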;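 note: AP2 carries R879A mutation and is captured from E. coli lysate; bead-bound FITC arrestin peptide fluorescence measuring arrestin peptide binding to AP2; 0% = DMSO wells and 100% = excess unlabeled arrestin peptide control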); conditions: FITC arrestin peptide, at 10 µM, stronger effect = higher value, AP2 beta2 appendage fragment, R879A mutant
[6] = cytosolic pH regulators acting via V-ATPase – S. cerevisiae, pHLuorin, HTS validation (AID 504600; in the data active = response above about 15%;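 note: plate controls were DMSO for no effect and reference compound for full effect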); conditions: V-ATPase proton transport, at 10 µM, stronger effect = higher value
[7] = tested on: anti-desmoglein-3 scFv antibody binding to human DSG3; assay: blockers of pathogenic pemphigus antibody–desmoglein-3 binding – biochemical, validation compound set, bead-based, flow cytometry, pilot screen (AID 588368); conditions: Protein G beads, DSG3-Fc, scFv-GFP binding, at 10 µM, stronger effect = lower value;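 note: signal is the median channel fluorescence of bead-bound GFP antibody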
[8] = Nile Red efflux blockade in pump-expressing yeast – validation compound set, multiplex, phenotypic, pilot screen (AID 588506;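 active = efflux inhibition above 0.42, the validation set average plus 4 SD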;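 note: Nile Red retained in cells so higher fluorescence means more efflux inhibition; 0 = negative control wells and 1 = enniatin B 25 µM full block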); conditions: S. cerevisiae pump-expressing triplex, Nile Red efflux flow cytometry; at 10 µM; stronger effect = higher value; the pumps come from Candida albicans
[9] = target: ATP-binding cassette sub-family B member 6 (Homo sapiens) (UniProt Q9NP58); assay: blockers of ABCB6-driven porphyrin uptake – K562-ABCB6 cells, flow cytometry, validation set, pilot screen (AID 588550;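 active = inhibition above the screen-wide mean plus 3 SD, about 51%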;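 note: 0% = DMSO wells and 100% = benzethonium chloride 70 µM positive control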); conditions: K562-ABCB6 porphyrin accumulation, 1 h, at 10 µM, stronger effect = higher value
[10] = AML differentiation inducers, ER-HoxA9 marrow cells – cell-based, GFP/MAC1 double positive, flow cytometry, validation set, primary screen (AID 588685;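 active = differentiation response of at least 50%, scaled between solvent and reference control, from cells with both markers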;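 note: compound exposure lasts four days before antibody staining and flow analysis; 0% = DMSO wells and 100% = 5 µM fulvestrant positive control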); conditions: stronger effect = higher value, normalized: vehicle 0, fulvestrant 100

Sequence of ATP-binding cassette sub-family B member 6 (Homo sapiens) (Q9NP58 whole entry, looked up): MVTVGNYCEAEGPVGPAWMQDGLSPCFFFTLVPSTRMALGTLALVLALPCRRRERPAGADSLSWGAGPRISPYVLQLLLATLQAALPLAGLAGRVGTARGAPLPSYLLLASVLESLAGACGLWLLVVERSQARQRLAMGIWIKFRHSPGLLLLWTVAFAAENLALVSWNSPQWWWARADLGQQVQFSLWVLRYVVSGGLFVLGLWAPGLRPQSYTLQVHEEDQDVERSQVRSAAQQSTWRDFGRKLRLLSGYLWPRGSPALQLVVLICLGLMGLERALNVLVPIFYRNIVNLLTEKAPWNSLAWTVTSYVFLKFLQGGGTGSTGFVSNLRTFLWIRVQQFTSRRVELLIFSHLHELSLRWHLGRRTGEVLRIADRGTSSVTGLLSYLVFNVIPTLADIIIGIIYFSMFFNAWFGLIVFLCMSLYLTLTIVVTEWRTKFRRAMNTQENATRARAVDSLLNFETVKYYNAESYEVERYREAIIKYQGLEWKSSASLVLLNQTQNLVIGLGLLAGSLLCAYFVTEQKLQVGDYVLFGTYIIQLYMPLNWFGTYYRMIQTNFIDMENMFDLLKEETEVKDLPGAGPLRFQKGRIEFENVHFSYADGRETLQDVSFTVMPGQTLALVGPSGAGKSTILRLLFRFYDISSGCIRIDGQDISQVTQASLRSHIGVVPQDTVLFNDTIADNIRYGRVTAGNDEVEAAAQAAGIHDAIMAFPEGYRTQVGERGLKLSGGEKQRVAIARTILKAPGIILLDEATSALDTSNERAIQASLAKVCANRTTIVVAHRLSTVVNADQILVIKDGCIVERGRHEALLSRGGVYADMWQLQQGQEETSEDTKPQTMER
Sequence of Beta-adrenergic receptor kinase 1 (Homo sapiens) (P25098 whole entry, looked up): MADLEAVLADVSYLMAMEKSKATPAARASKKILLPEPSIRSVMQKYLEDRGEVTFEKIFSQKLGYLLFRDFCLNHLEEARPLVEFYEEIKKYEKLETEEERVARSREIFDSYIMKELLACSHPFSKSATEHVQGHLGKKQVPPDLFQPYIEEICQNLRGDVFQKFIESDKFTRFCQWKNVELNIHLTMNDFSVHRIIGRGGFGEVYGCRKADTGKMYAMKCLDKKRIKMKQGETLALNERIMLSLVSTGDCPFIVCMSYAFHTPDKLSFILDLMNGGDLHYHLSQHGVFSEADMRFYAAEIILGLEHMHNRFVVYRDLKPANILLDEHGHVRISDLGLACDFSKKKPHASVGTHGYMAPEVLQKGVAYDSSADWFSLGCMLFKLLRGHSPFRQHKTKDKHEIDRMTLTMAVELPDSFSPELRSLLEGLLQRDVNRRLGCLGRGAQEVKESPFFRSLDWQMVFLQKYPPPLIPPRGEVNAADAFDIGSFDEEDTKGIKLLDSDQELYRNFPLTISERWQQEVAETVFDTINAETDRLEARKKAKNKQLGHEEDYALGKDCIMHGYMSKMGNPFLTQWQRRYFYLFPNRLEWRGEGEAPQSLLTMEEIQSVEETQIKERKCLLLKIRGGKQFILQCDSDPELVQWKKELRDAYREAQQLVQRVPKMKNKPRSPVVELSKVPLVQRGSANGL
Sequence of Integrin beta-1 (Homo sapiens) + Integrin alpha-4 (Homo sapiens) (P05556 whole entry, looked up): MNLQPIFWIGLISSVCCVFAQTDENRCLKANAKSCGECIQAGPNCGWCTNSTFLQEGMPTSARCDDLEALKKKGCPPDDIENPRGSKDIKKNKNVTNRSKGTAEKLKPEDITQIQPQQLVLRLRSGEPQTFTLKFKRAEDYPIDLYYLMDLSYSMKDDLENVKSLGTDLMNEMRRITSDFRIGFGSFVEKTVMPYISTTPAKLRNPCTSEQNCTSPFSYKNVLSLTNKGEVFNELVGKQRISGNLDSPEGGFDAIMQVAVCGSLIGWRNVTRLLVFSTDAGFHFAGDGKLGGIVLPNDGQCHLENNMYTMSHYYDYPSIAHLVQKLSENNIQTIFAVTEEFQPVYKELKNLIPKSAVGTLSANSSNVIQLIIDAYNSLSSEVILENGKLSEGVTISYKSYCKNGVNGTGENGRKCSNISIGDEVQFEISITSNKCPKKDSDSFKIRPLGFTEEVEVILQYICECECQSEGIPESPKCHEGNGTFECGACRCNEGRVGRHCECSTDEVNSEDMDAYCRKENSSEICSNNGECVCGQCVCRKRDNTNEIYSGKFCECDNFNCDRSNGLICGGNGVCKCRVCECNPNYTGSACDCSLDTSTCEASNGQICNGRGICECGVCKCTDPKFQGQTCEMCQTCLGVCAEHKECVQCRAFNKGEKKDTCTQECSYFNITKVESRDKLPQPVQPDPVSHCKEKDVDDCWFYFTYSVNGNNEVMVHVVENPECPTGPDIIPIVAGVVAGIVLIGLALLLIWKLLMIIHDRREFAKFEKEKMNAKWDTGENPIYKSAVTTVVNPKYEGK
Sequence of Integrin beta-1 (Homo sapiens) + Integrin alpha-4 (Homo sapiens) (P13612 whole entry, looked up): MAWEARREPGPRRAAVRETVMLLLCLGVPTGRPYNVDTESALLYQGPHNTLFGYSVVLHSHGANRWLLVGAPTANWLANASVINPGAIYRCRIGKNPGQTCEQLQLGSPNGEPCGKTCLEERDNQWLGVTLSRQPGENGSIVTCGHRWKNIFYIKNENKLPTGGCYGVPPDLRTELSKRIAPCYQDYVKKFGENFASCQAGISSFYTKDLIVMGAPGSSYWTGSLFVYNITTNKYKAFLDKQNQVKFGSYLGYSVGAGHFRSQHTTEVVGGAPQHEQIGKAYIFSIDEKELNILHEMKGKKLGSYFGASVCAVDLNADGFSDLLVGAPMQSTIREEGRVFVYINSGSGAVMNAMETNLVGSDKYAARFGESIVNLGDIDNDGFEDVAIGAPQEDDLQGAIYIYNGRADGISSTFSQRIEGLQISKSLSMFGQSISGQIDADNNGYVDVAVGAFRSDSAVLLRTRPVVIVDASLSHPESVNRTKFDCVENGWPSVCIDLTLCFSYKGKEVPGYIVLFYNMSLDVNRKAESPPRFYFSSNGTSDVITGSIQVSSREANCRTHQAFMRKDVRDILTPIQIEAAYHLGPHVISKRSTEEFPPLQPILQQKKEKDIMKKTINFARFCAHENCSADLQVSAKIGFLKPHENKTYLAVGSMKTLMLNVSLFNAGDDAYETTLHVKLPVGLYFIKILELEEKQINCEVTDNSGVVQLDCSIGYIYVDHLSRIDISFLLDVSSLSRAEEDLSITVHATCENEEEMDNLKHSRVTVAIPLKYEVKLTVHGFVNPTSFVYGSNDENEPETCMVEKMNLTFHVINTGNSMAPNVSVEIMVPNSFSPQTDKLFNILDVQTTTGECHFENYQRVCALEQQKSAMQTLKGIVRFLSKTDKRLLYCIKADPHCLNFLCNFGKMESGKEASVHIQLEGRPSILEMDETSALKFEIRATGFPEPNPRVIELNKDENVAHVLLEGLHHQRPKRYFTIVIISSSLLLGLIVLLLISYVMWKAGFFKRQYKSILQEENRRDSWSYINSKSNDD
Sequence of AP-2 complex subunit beta (Homo sapiens) (P63010 whole entry, looked up, the tested form may be a part, one chain of several): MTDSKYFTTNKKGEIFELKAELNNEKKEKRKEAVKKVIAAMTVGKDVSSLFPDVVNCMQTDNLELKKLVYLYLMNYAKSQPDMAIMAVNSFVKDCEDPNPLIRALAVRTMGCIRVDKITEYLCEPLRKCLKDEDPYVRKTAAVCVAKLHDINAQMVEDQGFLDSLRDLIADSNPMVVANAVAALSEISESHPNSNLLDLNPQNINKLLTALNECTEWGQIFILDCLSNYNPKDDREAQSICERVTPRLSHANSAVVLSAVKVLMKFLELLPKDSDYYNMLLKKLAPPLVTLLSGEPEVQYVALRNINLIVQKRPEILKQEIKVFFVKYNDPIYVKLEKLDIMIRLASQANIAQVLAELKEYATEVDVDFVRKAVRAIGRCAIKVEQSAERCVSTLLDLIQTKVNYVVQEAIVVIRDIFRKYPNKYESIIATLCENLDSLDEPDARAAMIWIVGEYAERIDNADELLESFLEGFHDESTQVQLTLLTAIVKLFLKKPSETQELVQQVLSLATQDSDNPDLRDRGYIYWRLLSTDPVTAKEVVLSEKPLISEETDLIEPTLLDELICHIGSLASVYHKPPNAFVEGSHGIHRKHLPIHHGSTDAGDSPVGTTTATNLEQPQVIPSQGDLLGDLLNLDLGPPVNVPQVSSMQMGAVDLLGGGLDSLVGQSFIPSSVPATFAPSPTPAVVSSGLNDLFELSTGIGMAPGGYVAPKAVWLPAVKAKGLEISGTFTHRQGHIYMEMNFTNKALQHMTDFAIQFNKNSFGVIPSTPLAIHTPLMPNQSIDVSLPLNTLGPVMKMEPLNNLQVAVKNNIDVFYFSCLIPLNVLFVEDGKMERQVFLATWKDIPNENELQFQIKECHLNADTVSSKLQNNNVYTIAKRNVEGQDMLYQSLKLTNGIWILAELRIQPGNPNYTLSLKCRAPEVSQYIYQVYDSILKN

O=C(CCNNC(=O)c1ccncc1)NCc1ccccc1
active: efflux inhibition (fraction of control) [8] 0.48
66.8%: double positive events [1]
inactive: vesicle binding response [1] 184% | inhibition [2] 18.4% | superoxide response (% of plate) [3] 101% | aptamer binding inhibition [4] -1% | inhibition [5] 26.4% | response [6] 1.75% | binding (% of control) [7] 99% | inhibition [9] 5% | differentiation response [10] -24.4%

CCNC(=O)c1sc2cc(C)ccc2c1Cl
inactive: vesicle binding response [1] 294% | inhibition [2] -10.5% | superoxide response (% of plate) [3] 86.4% | aptamer binding inhibition [4] -2% | inhibition [5] -9.7% | response [6] 0.2% | binding (% of control) [7] 99.5% | efflux inhibition (fraction of control) [8] -0.16 | inhibition [9] 5% | differentiation response [10] 1.41%
60.2%: double positive events [1]

Cn1c(=O)[nH]c(=O)c2c1nc(Br)n2CCCO
64.5%: double positive events [1]
inactive: vesicle binding response [1] 261% | inhibition [2] 6.29% | superoxide response (% of plate) [3] 90.2% | aptamer binding inhibition [4] 0% | inhibition [5] 7.12% | response [6] 0.07% | binding (% of control) [7] 109% | efflux inhibition (fraction of control) [8] -0.01 | inhibition [9] 8% | differentiation response [10] -24.4%

O=C(CNC(=O)OCc1ccccc1)NC1CCCCCC1
inactive: vesicle binding response [1] 201% | inhibition [2] 10% | superoxide response (% of plate) [3] 90.8% | aptamer binding inhibition [4] 4% | inhibition [5] 1.41% | response [6] 11.3% | binding (% of control) [7] 99.1% | efflux inhibition (fraction of control) [8] -0.05 | inhibition [9] 12% | differentiation response [10] 6.26%
55.1%: double positive events [1]

CC(C)OC(=O)C(C)(C)Oc1ccc(C(=O)c2ccc(Cl)cc2)cc1
54.1%: double positive events [1]
inactive: vesicle binding response [1] 223% | inhibition [2] 12.8% | superoxide response (% of plate) [3] 106% | aptamer binding inhibition [4] -1% | inhibition [5] -5.48% | response [6] 0.98% | binding (% of control) [7] 103% | efflux inhibition (fraction of control) [8] -0.09 | inhibition [9] 7% | differentiation response [10] -13.1%

CCCCNC(=O)NS(=O)(=O)c1ccc(C)cc1
inactive: vesicle binding response [1] 172% | inhibition [2] 12.8% | superoxide response (% of plate) [3] 108% | aptamer binding inhibition [4] 4% | inhibition [5] -9.7% | response [6] 8.22% | binding (% of control) [7] 99% | efflux inhibition (fraction of control) [8] -0.05 | inhibition [9] 9% | differentiation response [10] -19.6%
56.1%: double positive events [1]

O=C(NCC1CCCCN1)c1cc(OCC(F)(F)F)ccc1OCC(F)(F)F (centres undefined)
51.3%: double positive events [1]
inactive: vesicle binding response [1] 183% | inhibition [2] 1.62% | superoxide response (% of plate) [3] 102% | aptamer binding inhibition [4] -3% | inhibition [5] -20.4% | response [6] 0.89% | binding (% of control) [7] 103% | efflux inhibition (fraction of control) [8] -0.05 | inhibition [9] 14% | differentiation response [10] -8.27%

CC1(C)CC(CC(=O)Nc2nccs2)(c2ccccc2)CCO1 (centres undefined)
51.5%: double positive events [1]
inactive: vesicle binding response [1] 182% | inhibition [2] 4.42% | superoxide response (% of plate) [3] 103% | aptamer binding inhibition [4] -7% | inhibition [5] -9.2% | response [6] 5.11% | binding (% of control) [7] 96.4% | efflux inhibition (fraction of control) [8] 0.18 | inhibition [9] 8% | differentiation response [10] 1.41%

O=C(O)C[C@@H](O)C(=O)O
inactive: vesicle binding response [1] 193% | inhibition [2] 0.69% | superoxide response (% of plate) [3] 104% | aptamer binding inhibition [4] 2% | inhibition [5] -10.9% | response [6] -4.82% | binding (% of control) [7] 102% | efflux inhibition (fraction of control) [8] -0.2 | inhibition [9] 4% | differentiation response [10] 6.26%
56.6%: double positive events [1]

CC1(C)CC(=O)c2cc(O)ccc2O1
61%: double positive events [1]
inactive: vesicle binding response [1] 199% | inhibition [2] 13.8% | superoxide response (% of plate) [3] 95.8% | aptamer binding inhibition [4] 3% | inhibition [5] 10.6% | response [6] -2.03% | binding (% of control) [7] 107% | efflux inhibition (fraction of control) [8] -0.01 | inhibition [9] 11% | differentiation response [10] -13.1%

Cc1nc(N[C@@H](Cc2c[nH]c3ccccc23)C(=O)O)c2oc3ccccc3c2n1
inactive: vesicle binding response [1] 218% | inhibition [2] -0.24% | superoxide response (% of plate) [3] 104% | aptamer binding inhibition [4] 0% | inhibition [5] -8.46% | response [6] -0.92% | binding (% of control) [7] 102% | efflux inhibition (fraction of control) [8] -0.24 | inhibition [9] 9% | differentiation response [10] -9.89%
62.1%: double positive events [1]

Oc1ccc(/C=C/c2cc(O)cc(O)c2)cc1
52.4%: double positive events [1]
inactive: vesicle binding response [1] 225% | inhibition [2] -6.77% | superoxide response (% of plate) [3] 96.3% | aptamer binding inhibition [4] 2% | inhibition [5] 7.43% | response [6] -1.9% | binding (% of control) [7] 97.2% | efflux inhibition (fraction of control) [8] -0.43 | inhibition [9] 6% | differentiation response [10] -16.4%

COc1c2occc2c(OC)c2c(=O)cc(C(F)(F)C(F)(F)F)oc12
inactive: vesicle binding response [1] 156% | inhibition [2] 3.49% | superoxide response (% of plate) [3] 123% | aptamer binding inhibition [4] 2% | inhibition [5] -6.1% | response [6] -16% | binding (% of control) [7] 103% | efflux inhibition (fraction of control) [8] 0.03 | inhibition [9] 9% | differentiation response [10] -16.4%
50%: double positive events [1]

C[C@]12CCC(=O)C[C@@H]1CC[C@@H]1[C@@H]2CC[C@]2(C)C=CC[C@@H]12
inactive: vesicle binding response [1] 201% | inhibition [2] 5.36% | superoxide response (% of plate) [3] 111% | aptamer binding inhibition [4] 2% | inhibition [5] 2.65% | binding (% of control) [7] 103% | efflux inhibition (fraction of control) [8] 0.1 | inhibition [9] 4% | differentiation response [10] 28.9%
active: response [6] 17%
51.4%: double positive events [1]
